Test results as given in PubChem BioAssay AID651702 (NMMLSC, 2012).
The whole screen tested about 360,000 compounds, of which about 2,400 (0.67%) were called active. The sample holds actives, similar compounds and a random draw of the others, so the mix is not that of the screen.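 The calls were made as follows: active = inhibition above about 55% (limit read from the data); inconclusive = no clear call, values can overlap the other calls; inactive = the rest.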

Experiment: LAMP-1 surface exposure blockers, TALL-104 cells – cell-based, flow cytometry, MLPCN library, primary screen (AID 651702)
Details: TALL-104 LAMP-1 surface exposure, at 10 µM, active compounds read high, cells stimulated with thapsigargin and PMA

inhibition, active:
OC(CN=c1sc2ccccc2n1CC(O)COc1ccccc1)COc1ccccc1 (stereo not given) 91.1%
CCOc1cc(/C=C(\C#N)c2nc(-c3cccs3)c(NC(C)=O)s2)ccc1O 69.2%
COc1ccccc1CN1CCN(C(c2ccccc2)c2ccccc2)CC1 69.5%
O=C(/C=C/Sc1ncn[nH]1)c1ccc(Cl)cc1 69%

inhibition, inactive:
CCOc1cc(/C=N/NC(=O)CN2CCCCC2)ccc1O 3.8%
COc1cc(C(=O)NCc2nnc(SCC(=O)Nc3nc4ccc(C)cc4s3)o2)cc(OC)c1OC -6.4%
CC(C)OC(=O)CC(=O)CC(O)c1cccc([N+](=O)[O-])c1 (stereo not given) -10.1%
Cc1ccccc1CSc1nnc(CCCCCNC(=O)OC(C)(C)C)o1 -4.6%
CC(=O)c1c(C)[nH]c(C(=O)OCC(=O)Nc2c(C)cccc2C)c1C 2.6%
CC1C(=O)Nc2ccccc2N1C(=O)c1ccc(F)cc1F (stereo not given) -3.6%
CC(C)CC(=O)Nc1cc(C(F)(F)F)ccc1N1CCOCC1 -2.5%
CC(C)CCN1CCN=C1N(C)C -1.5%
COc1ccc(C2CC(c3cccs3)=NN2C(=O)COC(=O)c2cc3ccccc3cc2O)cc1OC (stereo not given) -2.9%
CC(C)c1ccc(-c2nn[nH]n2)cc1 21.6%
COCCCn1c(SCC(=O)Nc2oc(C)c3c(C)n[nH]c(=O)c23)nc2sc3c(c2c1=O)CCC3 -0.6%
COCCNC(=O)C(c1ccc(O)cc1)N(C(=O)CCC(=O)Nc1nccs1)c1ccc(C)cc1 (stereo not given) -4.4%
Cc1nc2ccc(C(=O)N(C)CC3CCCN(CCc4ccc(Cl)cc4)C3)cc2[nH]1 (stereo not given) 6.7%
COc1ccccc1CCNC(=O)c1c(C)nn(CC(C)C)c1Cl -1.6%
Brc1ccc2c(c1)[C@H]1OCC[C@H]1[C@@H](c1cccs1)N2 1%
COc1ccccc1NS(=O)(=O)c1ccc(C(=O)N2CCN(c3ccccc3O)CC2)cc1 2.1%
CCN(CC)S(=O)(=O)c1ccc(NC(=O)CN(c2cccc(F)c2)S(C)(=O)=O)cc1 -6%
O=S(=O)(NCC1CC1)c1ccc(F)c(Cl)c1 -8.8%
CC(=O)Nc1ccc(NC(=O)CN2CCCC(C)C2)c(Cl)c1 (stereo not given) 1.3%
Cc1ccc(C)c(S(=O)(=O)N2CCN(c3ncnc4sccc34)CC2)c1 -10.6%
CCCCCCCCN1C(=O)[C@H](CC(=O)NCc2cccc3ccccc23)C[C@@]2(C(=O)OC)CCCCC=C12 5.4%
